Sampled rows, rich in hits. Any-hit rate of the full collection: about 11%.
Tau fibril ThT: blocks human tau fibril formation measured by thioflavin T. recombinant tau K18 P301L, heparin-induced fibrillization, ThT fluorescence. Potency, µM (series often up to 57.4 µM), inactives show at the highest dose activity, negative = inhibition, most hits filed as inhibitors. P10636. 270,000 tested, 2.1% active. AID 1460; also: potency is read from the fitted curve at half-maximal effect; nearly all actives have a fitted effect of over 55% in size
Target sequence (P10636 561-689 P618L limits assumed): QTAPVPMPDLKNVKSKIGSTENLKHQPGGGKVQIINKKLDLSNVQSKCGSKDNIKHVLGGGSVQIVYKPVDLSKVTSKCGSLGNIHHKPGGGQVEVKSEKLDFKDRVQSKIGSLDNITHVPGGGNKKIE
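In this qHTS, human K18 P301L tau is incubated with compound and heparin for 6 hr at 37 C, and Thioflavin T fluorescence then reports fibril load.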
Tau fluor cs: counter-screen for tau fibril formation inhibitors. tau K18 P301L Alexa594 fluorescence, heparin fibrillization. Potency, µM (top dose mostly 57.7 µM), inactives show top-dose activity change, negative = decrease. 280,000 tested, 0.93% active; also: potency is read from the fitted curve at half-maximal effect; nearly all actives have a fitted effect of over 55% in size
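Human tau K18 P301L (15 uM unlabeled, 0.24 uM Alexa 594-labeled) in 100 mM sodium acetate pH 7 with 20 uM heparin, 6 hr at 37 C. ThT 30 uM added, 1 hr ambient; Alexa 594 FP and total fluorescence read at 555/632 nm.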
FBPA coupling cs: inhibits coupling enzyme system, counter-screen for aldolase hits. coupling enzyme system counterscreen, AmpLite Red fluorescence. activity change, negative = inhibition, % at 58.2 µM, hits read low. 290,000 tested, 0.67% active. AID 2472; in the data active = activity change below about -30%
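Fluorescence at 525 nm excitation and 598 nm emission measured inhibition of the coupled detection system without aldolase. Compounds (at 57.5 uM final) were preincubated 10 min at room temperature with coupling enzyme reagent before a 20 min substrate/AmpLite Red step.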
G9a inh: G9a (human) methyltransferase inhibition; Q96KQ7; G9a H3K9 monomethylation, AlphaScreen, 2 h; Potency, µM (doses to about 102 µM), for the others: top-dose activity, negative = inhibition, most hits filed as inhibitors; 350,000 tested, 8.8% active; AID 504332; also: potency is read from the fitted curve at half-maximal effect; nearly all actives have a fitted effect of over 75% in size
Target sequence (Q96KQ7 913-1193 limits assumed): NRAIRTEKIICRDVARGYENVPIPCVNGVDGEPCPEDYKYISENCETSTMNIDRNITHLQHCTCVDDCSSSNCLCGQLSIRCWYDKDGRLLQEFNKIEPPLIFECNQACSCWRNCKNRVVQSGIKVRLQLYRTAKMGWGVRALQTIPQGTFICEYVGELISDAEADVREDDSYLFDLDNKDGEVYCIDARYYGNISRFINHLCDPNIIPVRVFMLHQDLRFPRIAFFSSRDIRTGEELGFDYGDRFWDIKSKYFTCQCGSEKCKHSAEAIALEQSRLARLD
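AlphaScreen detection with an anti-monomethyl H3K9 antibody quantified product after a 2 h room-temperature reaction containing 500 nM biotinylated H3K9 peptide, 20 µM SAM and 20 nM enzyme, which had been preincubated 15 min with compound.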
Sfp PPTase inh: Sfp phosphopantetheinyl transferase inhibition; Potency, µM, without a hit: largest response in the series, negative = inhibition, actives largely listed as inhibitors; AID 1490; Biochemical Sfp PPTase activity, qHTS; Q9F4F7; 310,000 tested, 3.5% active;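 also: the enzyme is Sfp with the accession as filed and its product quenches rhodamine fluorescence; potency is read from the fitted curve at half-maximal effect; 0% = enzyme reaction without inhibitor and -100% = no enzyme wells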
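Fluorescence-quenching assay: 15 nM Sfp-PPTase preincubated 15 min at room temperature with compound, then 5 uM rhodamine-CoA and 12.5 uM BHQ-2-labelled YbbR peptide added. Fluorescence (ex 525/em 598 nm) read at start and after 30 min; difference gives rate.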
Tau fibril FP: inhibitors of human tau fibril formation. P10636. K18 P301L tau heparin fibrillization, Alexa594 FP, 6 h. Potency, µM (titrated, usually from 57.7 µM), inactives show top-dose activity, negative = inhibition, hits mostly inhibitors. 280,000 tested, 0.39% active; also: potency is read from the fitted curve at half-maximal effect; nearly all actives have a fitted effect of over 55% in size
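FP of Alexa 594-tau after heparin (20 uM) induction. Substrate: human K18 P301L, 15 uM unlabeled, 0.24 uM labeled. Buffer 100 mM sodium acetate pH 7. 6 hr, 37 C.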
* marks the source's active call; other numbers are inactive results; [ ] = dose if it differs, or a comment. Unless noted, calls follow the shape of the dose curve; as a rule, active = well fitted curve in the direction sought with a large enough effect; inconclusive = small, poorly fitted or top-dose-only effect, or another doubt; inactive = no such curve, though single readings can be large; an effect the other way counts as inactive or inconclusive. Unless noted, % is scaled to controls: 0 for no effect and ±100 for the full control effect.

How did COc1cc(C(=O)O)nc2ccc([N+](=O)[O-])cc12 do in these assays?
Tau fibril ThT: 2.9%; Tau fluor cs: 13.6%; FBPA coupling cs: -17.8; G9a inh: 17.8µM*; Sfp PPTase inh: 10µM*; Tau fibril FP: 5.9%

Results for C=C1CCN(C(Cc2ccccc2)C(=O)O)S(=O)(=O)c2ccccc21 (centres undefined) ?
FBPA coupling cs: 6.1; Sfp PPTase inh: 18.9%

What do the screens show for `COc1ccc(-c2nc(-c3ccccc3)c(NCc3ccccc3)o2)cc1`?
Tau fibril ThT: -0.6%; Tau fluor cs: 6.7%; FBPA coupling cs: 5.8; Sfp PPTase inh: -11.7%; Tau fibril FP: 10.9%

Results for O=C(NCc1ccco1)C12CN(Cc3ccccc3)CC1C(c1cccc([N+](=O)[O-])c1)=NO2 (centres undefined) ?
Tau fibril ThT: -16.2%; Tau fluor cs: -17.4%; FBPA coupling cs: -1.8; G9a inh: 44.7µM*; Sfp PPTase inh: 1.0%; Tau fibril FP: -1.7%

Results for O=c1cc(CO)oc(C(Nc2ccccn2)c2ccc(F)cc2)c1O (centres undefined) ?
Tau fibril ThT: inconclusive; Tau fluor cs: -5.3%; FBPA coupling cs: -9.3; G9a inh: -119.8%[12.7 µM]; Sfp PPTase inh: 10µM*; Tau fibril FP: -2.1%

What do the screens show for `CCn1c(-c2c[nH]c3ccccc23)n[nH]c1=S`?
Tau fibril ThT: -15.3%; Tau fluor cs: -7.5%; FBPA coupling cs: 3.0; G9a inh: 1.26µM*; Sfp PPTase inh: -6.9%; Tau fibril FP: -5.9%

Results for O=C(NNc1cccc(Cl)c1)c1cccnc1Oc1ccccc1 ?
Tau fibril ThT: -12.2%; Tau fluor cs: -15.0%; FBPA coupling cs: 0.2; G9a inh: 15.8µM*; Sfp PPTase inh: -4.6%; Tau fibril FP: 2.9%

What do the screens show for `Cc1cc(C)c2c(NC(=O)CCl)nn(C)c2n1`?
Tau fibril ThT: -0.9%; Tau fluor cs: 6.2%; FBPA coupling cs: -1.5; G9a inh: -22.0%; Sfp PPTase inh: 15.6%; Tau fibril FP: 8.3%

How did C=C(C)Cn1c(SCC(=O)N/N=C/c2ccccc2)nc2ccccc2c1=O do in these assays?
Tau fibril ThT: -0.8%; Tau fluor cs: -18.5%; FBPA coupling cs: 3.7; G9a inh: 10.9%[59 µM]; Sfp PPTase inh: 79.4µM*; Tau fibril FP: -6.7%

Results for N#Cc1c(Cl)nsc1NC(=O)c1ccccc1 ?
Tau fibril ThT: -7.7%; Tau fluor cs: -3.6%; FBPA coupling cs: 8.5; G9a inh: inconclusive; Sfp PPTase inh: 13.1%; Tau fibril FP: 3.7%

What do the screens show for `CCCCCC(=O)/C=C/C=C\C/C=C\C/C=C\CCCC(=O)O`?
Tau fibril ThT: -4.0%; Tau fluor cs: 1.9%; FBPA coupling cs: 0.3; G9a inh: 25.1%[59 µM]; Sfp PPTase inh: 5.2%; Tau fibril FP: 2.0%

How did Cc1cc(C)n(CCc2nc3c4ccccc4nc(N4CCN(c5ccccc5F)CC4)n3n2)n1 do in these assays?
Tau fibril ThT: -5.6%; Tau fluor cs: -4.5%; G9a inh: 0.6%[59 µM]; Tau fibril FP: 2.5%

How did CCOC(=O)c1c(C)[nH]c(C2=NNC(=Nc3cccc(Cl)c3)SC2)c1C do in these assays?
Tau fibril ThT: 12.6µM*; Tau fluor cs: inconclusive; FBPA coupling cs: -5.1; G9a inh: inconclusive; Sfp PPTase inh: inconclusive; Tau fibril FP: inconclusive

What do the screens show for `O=C(CN1C2=NCCCN2c2ccccc21)c1ccc([N+](=O)[O-])cc1`?
Tau fibril ThT: -9.2%; Tau fluor cs: -7.1%; FBPA coupling cs: 1.2; G9a inh: 39.8µM*; Sfp PPTase inh: -13.7%; Tau fibril FP: -7.7%

How did COc1ccc(NCC(=O)N/N=C(\C)c2cc3ccccc3o2)cc1 do in these assays?
Tau fibril ThT: inconclusive; Tau fluor cs: inconclusive; FBPA coupling cs: -1.7; G9a inh: 15.8µM*; Sfp PPTase inh: -26.0%; Tau fibril FP: -1.0%

How did CN(C)/C=C1\C(=O)NN=C1c1ccccc1 do in these assays?
Tau fibril ThT: -10.5%; Tau fluor cs: -0.1%; FBPA coupling cs: 0.0; G9a inh: 50.1µM*; Sfp PPTase inh: -0.5%; Tau fibril FP: 0.0%

How did Cc1c(C)n(C)c2ccc(C(=O)NCCCN(C)C3CCCCC3)cc12 do in these assays?
FBPA coupling cs: -0.8; G9a inh: 50.1µM*; Sfp PPTase inh: -13.8%

Results for C(=N\Nc1nc2ccccc2[nH]1)/C1CCCCC1 ?
Tau fibril ThT: inconclusive; Tau fluor cs: inconclusive; FBPA coupling cs: -2.4; G9a inh: inconclusive; Sfp PPTase inh: -12.9%; Tau fibril FP: inconclusive

What do the screens show for `CCCCN(C(=O)c1cccc(-n2cccc2)c1)c1c(N)n(CCCC)c(=O)[nH]c1=O`?
G9a inh: 50.1µM*

What do the screens show for `CC(=O)c1c(C)oc2ccc(NS(=O)(=O)c3ccc(C)cc3)cc12`?
FBPA coupling cs: -0.6; G9a inh: 26.5%[59 µM]; Sfp PPTase inh: 0.8%

What do the screens show for `O=C(Nc1nnc(S(=O)(=O)N2CCOCC2)s1)c1ccccc1Br`?
FBPA coupling cs: -0.3; G9a inh: 79.4µM*; Sfp PPTase inh: 2.4%

Results for CC(C)OCCCNC(=O)c1ccc(Cn2c(=O)c3cccn3c3cccnc32)cc1 ?
Tau fibril ThT: 4.7%; Tau fluor cs: -1.3%; G9a inh: -30.4%[59 µM]; Tau fibril FP: 3.2%

What do the screens show for `Clc1ccc(-c2nnc3sc(Cc4cccs4)nn23)c(Cl)c1`?
Tau fibril ThT: -12.3%; Tau fluor cs: -5.7%; FBPA coupling cs: 4.9; G9a inh: 39.8µM*; Sfp PPTase inh: 1.2%; Tau fibril FP: 7.6%

How did Cc1ccccc1N/N=C1\CCCNC1=O do in these assays?
Tau fibril ThT: inconclusive; Tau fluor cs: -16.3%; FBPA coupling cs: -12.9; G9a inh: inconclusive; Sfp PPTase inh: inconclusive; Tau fibril FP: inconclusive

Results for O=S(=O)(Nc1ccc2c(c1)nc1n2CCN(Cc2ccccc2)C1)c1ccc(Cl)cc1 ?
Tau fibril ThT: inconclusive; Tau fluor cs: -19.1%; FBPA coupling cs: -4.9; G9a inh: 10µM*; Sfp PPTase inh: 1.6%; Tau fibril FP: -2.6%

What do the screens show for `CN(C)CCNC(=O)C1CCN(c2ncnc3c2nc2n3CCCCC2)CC1`?
Tau fibril ThT: 9.2%; Tau fluor cs: 8.4%; G9a inh: -9.9%[59 µM]; Tau fibril FP: -1.1%

Results for CC(C)(C)OC(=O)NN=C(c1ccc(O)cc1)c1ccc(O)cc1 ?
FBPA coupling cs: 1.8; G9a inh: 41.1%; Sfp PPTase inh: 16.0%

Results for CCCc1cc(=O)oc2cc(C)c(CN3CCCC3)c(O)c12 ?
Tau fibril ThT: inconclusive; Tau fluor cs: -9.5%; FBPA coupling cs: -2.8; G9a inh: 89.1µM*; Sfp PPTase inh: inconclusive; Tau fibril FP: -8.7%

Assay outcomes deposited in PubChem by National Center for Advancing Translational Sciences (NCATS).
